Measurements reported in PubChem BioAssay (EPA / NIEHS).
Results filed as inconclusive are left out. Active and inactive are the calls of the source. Rule for the calls, unless noted: active = hit-call score of the fitted dose curve at least 0.9, where 1 is the maximum; inactive = score below 0.9.

What was measured:
[1] = read-out: succinate dehydrogenase complex iron sulfur subunit B (SDHB), SDHB (gene 6390); test: LTEA_HepaRG_SDHB: Life Technologies and Expression Analysis (LTEA) Assay for succinate dehydrogenase complex iron sulfur subunit B (SDHB) using HepaRG (AID 2283528); conditions: mRNA level, 48 h; actives raise or lower the signal
Procedure, shortened: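 Readout is SDHB transcript level by qRT-PCR, normalised to three housekeeping genes and fitted bidirectionally against 0.5% DMSO vehicle. Human HepaRG cells were treated for 48 h at up to 100 uM.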

[2] = read-out: Signal transducer and activator of transcription 3 (Homo sapiens) (UniProt P40763); test: LTEA_HepaRG_STAT3: Life Technologies and Expression Analysis (LTEA) Assay for Signal transducer and activator of transcription (STAT3) using HepaRG (AID 2283529); conditions: mRNA level, 48 h; actives raise or lower the signal
Procedure, shortened: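 Read-out is STAT3 mRNA level by qRT-PCR, normalized to three housekeeping genes, in human HepaRG liver cells treated for 48 h. Concentrations ran from 100 uM downward in half-log steps; curves were fitted for gain or loss relative to 0.5% DMSO.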

[3] = read-out: solute carrier (SLCO1B1), SLCO1B1 (gene 10599); test: LTEA_HepaRG_SLCO1B1: Life Technologies and Expression Analysis (LTEA) Assay for solute carrier (SLCO1B1) using HepaRG (AID 2283530); conditions: mRNA level, 48 h; actives raise or lower the signal
Procedure, shortened: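 SLCO1B1 transcript read by qRT-PCR (Fluidigm arrays), normalized to three housekeeping genes, after 48 h chemical exposure of HepaRG cells; bidirectional concentration-response fitting versus 0.5% DMSO baseline. Eight-point half-log series, maximum 100 uM.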

[4] = read-out: sulfotransferase 2A1 (SULT2A1), SULT2A1 (gene 6822); test: LTEA_HepaRG_SULT2A1: Life Technologies and Expression Analysis (LTEA) Assay for sulfotransferase 2A1 (SULT2A1) using HepaRG (AID 2283531); conditions: mRNA level, 48 h; actives raise or lower the signal
Procedure, shortened: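 HepaRG, 48 h chemical exposure, 8-pt half-log curve from 100 uM in 0.5% DMSO, duplicates. Readout: TaqMan qRT-PCR of SULT2A1 mRNA, housekeeping-normalized. Bidirectional fit vs DMSO baseline.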

[5] = read-out: Transforming Growth Factor (TGFA), TGFA (gene 7039); test: LTEA_HepaRG_TGFA: Life Technologies and Expression Analysis (LTEA) Assay for Transforming Growth Factor (TGFA) using HepaRG (AID 2283532); conditions: mRNA level, 48 h; actives raise or lower the signal
Procedure, shortened: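 HepaRG (human liver line), 48 h exposure, 8 conc. half-log down from 100 uM, 0.5% DMSO vehicle, duplicates; serum-free induction medium. TGFA mRNA by TaqMan qRT-PCR, ACTB/GAPDH/POLR2A normalization; gain/loss fit vs DMSO.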

[6] = read-out: Transforming Growth Factor (TGFB1), TGFB1 (gene 7040); test: LTEA_HepaRG_TGFB1: Life Technologies and Expression Analysis (LTEA) Assay for Transforming Growth Factor (TGFB1) Transporter using HepaRG (AID 2283533); conditions: mRNA level, 48 h; actives raise or lower the signal
Procedure, shortened: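 qRT-PCR readout of TGFB1 transcript in HepaRG lysates, normalized to three housekeeping genes; gain or loss of signal fitted relative to 0.5% DMSO vehicle. Exposure: 48 h, 8-point curve from 100 uM, duplicate wells.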

TIMP1, TIMP1 (gene 7076) = test: LTEA_HepaRG_TIMP1: Life Technologies and Expression Analysis (LTEA) Assay for TIMP1 using HepaRG (AID 2283534); conditions: mRNA level, 48 h; actives raise or lower the signal;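 note: TaqMan qRT-PCR signal normalized to ACTB GAPDH and POLR2A housekeeping genes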
Procedure, shortened: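 HepaRG, 48 h exposure, 8-pt half-log series from 100 uM in 0.5% DMSO, duplicates; TIMP1 transcript by Fluidigm qRT-PCR, housekeeping-normalized; bidirectional curve fit vs DMSO baseline.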

[7] = read-out: Tumor necrosis factor receptor 1 (TNFRSF1A), TNFRSF1A (gene 7132); test: LTEA_HepaRG_TNFRSF1A: Life Technologies and Expression Analysis (LTEA) Assay for Tumor necrosis factor receptor 1 (TNFRSF1A) using HepaRG (AID 2283535); conditions: mRNA level, 48 h; actives raise or lower the signal
Procedure, shortened: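 HepaRG, 48 h plating then 48 h chemical exposure, serum-free induction media; 8-pt CRC from 100 uM, half-log, 0.5% DMSO vehicle, duplicates. Readout: TaqMan qRT-PCR (Fluidigm), housekeeping-gene normalized; bidirectional fit vs DMSO.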

[8] = read-out: Thyroid Hormone Responsive (THRSP), THRSP (gene 7069); test: LTEA_HepaRG_THRSP: Life Technologies and Expression Analysis (LTEA) Assay for Thyroid Hormone Responsive (THRSP) using HepaRG (AID 2283536); conditions: mRNA level, 48 h; actives raise or lower the signal
Procedure, shortened: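 mRNA induction or loss relative to 0.5% DMSO vehicle was fitted bidirectionally across an eight-point curve whose highest exposure was 100 uM. Human HepaRG liver cells received chemicals in duplicate over 48 h before RNA extraction.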

[9] = read-out: Cellular tumor antigen p53 (Homo sapiens) (UniProt P04637); test: LTEA_HepaRG_TP53: Life Technologies and Expression Analysis (LTEA) Assay for Tumor Protein P53 (TP53) using HepaRG (AID 2283537); conditions: mRNA level, 48 h; actives raise or lower the signal
Procedure, shortened: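 Read-out is TP53 transcript level by microfluidic qRT-PCR, normalised to three housekeeping genes and fitted bidirectionally against DMSO. Human HepaRG cells received compounds for 48 h, highest concentration 100 uM.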

[10] = read-out: UDP glucuronosyltransferase (UGT1A1), UGT1A1 (gene 54658); test: LTEA_HepaRG_UGT1A1: Life Technologies and Expression Analysis (LTEA) Assay for UDP glucuronosyltransferase (UGT1A1) using HepaRG (AID 2283538); conditions: mRNA level, 48 h; actives raise or lower the signal
Procedure, shortened: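 Human liver HepaRG cultures receive test chemical for 48 h, up to 100 uM in 0.5% DMSO, with phenobarbital induction controls. UGT1A1 mRNA is measured by qRT-PCR and normalized to ACTB, GAPDH and POLR2A.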

[11] = read-out: UDP glucuronosyltransferase (UGT1A6), UGT1A6 (gene 54578); test: LTEA_HepaRG_UGT1A6: Life Technologies and Expression Analysis (LTEA) Assay for UDP glucuronosyltransferase (UGT1A6) using HepaRG (AID 2283539); conditions: mRNA level, 48 h; actives raise or lower the signal
Procedure, shortened: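 qRT-PCR readout of UGT1A6 mRNA (normalized to ACTB/GAPDH/POLR2A) in differentiated HepaRG cells after 48 h chemical exposure; 8 concentrations, top 100 uM, half-log steps, 0.5% DMSO. Bidirectional curve fit relative to DMSO baseline.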

[12] = read-out: X-box binding protein 1 (XBP1), XBP1 (gene 7494); test: LTEA_HepaRG_XBP1: Life Technologies and Expression Analysis (LTEA) Assay for X-box binding protein 1 (XBP1) using HepaRG (AID 2283540); conditions: mRNA level, 48 h; actives raise or lower the signal
Procedure, shortened: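 HepaRG, 48 h exposure, 8-pt half-log CRC top 100 uM, 0.5% DMSO vehicle, duplicates. Readout: TaqMan qRT-PCR of XBP1 mRNA, housekeeping-normalised (ACTB/GAPDH/POLR2A); bidirectional fit vs DMSO baseline.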

[13] = LTEA_HepaRG_LDH_cytotoxicity: Cytotoxicity Assessment in the Life Technologies and Expression Analysis (LTEA) Assay (AID 2283563; active = hit-call score of the fitted dose curve at least 0.9, where 1 is the maximum)
Procedure, shortened: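 HepaRG (human liver line), 48 h exposure, 8-pt half-log series from 100 uM, 0.5% DMSO vehicle, duplicates. Read-out: LDH in spent medium. Positive-direction fit vs DMSO baseline.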

[14] = Tanguay_ZF_120hpf_MORT_legacy: (Legacy) Oregon State University Tanguay Lab 120 Hour Post-fertilization zebrafish Assay for Mortality (AID 2283633; active = hit-call score of the fitted dose curve at least 0.9, where 1 is the maximum)
Procedure, shortened: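 Brightfield scoring of embryo death (binary) at 24 and 120 hpf; static exposure 6–120 hpf, 28C, sealed and foil-covered. Pronase-dechorionated 5D wild-type larvae, single embryo per well. DMSO 0.64% v/v; trimethyltin chloride 5uM positive control.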

[15] = Tanguay_ZF_120hpf_YSE_legacy: (Legacy) Oregon State University Tanguay Lab 120 Hour Post-fertilization zebrafish Assay for Yolk Sac Edema (AID 2283634; active = hit-call score of the fitted dose curve at least 0.9, where 1 is the maximum)
Procedure, shortened: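 Binary brightfield scoring of yolk sac edema at 120 hpf; DMSO baseline, gain-of-signal fitting. Dechorionated 5D larvae, one per well, static exposure 6–120 hpf, 28C, 0.64% DMSO. Dead embryos not scored.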

[16] = Tanguay_ZF_120hpf_AXIS_legacy: (Legacy) Oregon State University Tanguay Lab 120 Hour Post-fertilization zebrafish Assay for Body Axis Malformation (AID 2283635; active = hit-call score of the fitted dose curve at least 0.9, where 1 is the maximum)
Procedure, shortened: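 Embryos: 5D wild-type, pronase-dechorionated 4 hpf; static exposure 6–120 hpf, 28C, sealed, dark, 1 embryo/well, 0.64% DMSO. 120 hpf axis malformation scored present/absent; dead embryos excluded. Analysed as gain of signal vs DMSO.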

[17] = Tanguay_ZF_120hpf_EYE_legacy: (Legacy) Oregon State University Tanguay Lab 120 Hour Post-fertilization zebrafish Assay for Eye Malformation (AID 2283636; active = hit-call score of the fitted dose curve at least 0.9, where 1 is the maximum)
Procedure, shortened: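 Read-out is binary presence or absence of eye malformation, scored by brightfield microscopy at 120 hpf. Single larvae were exposed from 6 hpf in embryo medium containing 0.64% DMSO, with DMSO as baseline.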

[18] = Tanguay_ZF_120hpf_SNOU_legacy: (Legacy) Oregon State University Tanguay Lab 120 Hour Post-fertilization zebrafish Assay for Snout Malformation (AID 2283637; active = hit-call score of the fitted dose curve at least 0.9, where 1 is the maximum)
Procedure, shortened: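 Snout malformation read as a yes/no call on brightfield images of 120 hpf larvae (Tropical 5D strain). Static exposure began at 6 hpf on dechorionated embryos in 0.64% DMSO, with gain of signal analysed versus DMSO controls.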

[19] = Tanguay_ZF_120hpf_JAW_legacy: (Legacy) Oregon State University Tanguay Lab 120 Hour Post-fertilization zebrafish Assay for Jaw Malformation (AID 2283638; active = hit-call score of the fitted dose curve at least 0.9, where 1 is the maximum)
Procedure, shortened: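 Binary jaw-malformation calls at 120 hpf by brightfield imaging; DMSO (0.64% v/v) = baseline. Embryos: 5D wild-type, pronase-dechorionated, one per well from 6 hpf, static exposure, 28C, sealed, dark.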

Measured: outcome

Chain of Cellular tumor antigen p53 (Homo sapiens) (P04637 whole entry, looked up): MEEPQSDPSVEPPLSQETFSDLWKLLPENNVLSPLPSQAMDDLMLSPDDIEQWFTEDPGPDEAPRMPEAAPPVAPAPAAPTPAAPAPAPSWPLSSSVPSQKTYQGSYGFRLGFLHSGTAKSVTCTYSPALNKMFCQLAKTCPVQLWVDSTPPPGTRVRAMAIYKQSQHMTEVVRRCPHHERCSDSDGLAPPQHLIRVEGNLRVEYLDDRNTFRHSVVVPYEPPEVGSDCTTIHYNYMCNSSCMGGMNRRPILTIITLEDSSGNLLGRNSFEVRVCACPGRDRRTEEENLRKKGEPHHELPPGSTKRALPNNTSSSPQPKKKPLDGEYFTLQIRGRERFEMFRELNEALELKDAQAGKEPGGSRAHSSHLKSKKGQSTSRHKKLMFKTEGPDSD
Chain of Signal transducer and activator of transcription 3 (Homo sapiens) (P40763 whole entry, looked up): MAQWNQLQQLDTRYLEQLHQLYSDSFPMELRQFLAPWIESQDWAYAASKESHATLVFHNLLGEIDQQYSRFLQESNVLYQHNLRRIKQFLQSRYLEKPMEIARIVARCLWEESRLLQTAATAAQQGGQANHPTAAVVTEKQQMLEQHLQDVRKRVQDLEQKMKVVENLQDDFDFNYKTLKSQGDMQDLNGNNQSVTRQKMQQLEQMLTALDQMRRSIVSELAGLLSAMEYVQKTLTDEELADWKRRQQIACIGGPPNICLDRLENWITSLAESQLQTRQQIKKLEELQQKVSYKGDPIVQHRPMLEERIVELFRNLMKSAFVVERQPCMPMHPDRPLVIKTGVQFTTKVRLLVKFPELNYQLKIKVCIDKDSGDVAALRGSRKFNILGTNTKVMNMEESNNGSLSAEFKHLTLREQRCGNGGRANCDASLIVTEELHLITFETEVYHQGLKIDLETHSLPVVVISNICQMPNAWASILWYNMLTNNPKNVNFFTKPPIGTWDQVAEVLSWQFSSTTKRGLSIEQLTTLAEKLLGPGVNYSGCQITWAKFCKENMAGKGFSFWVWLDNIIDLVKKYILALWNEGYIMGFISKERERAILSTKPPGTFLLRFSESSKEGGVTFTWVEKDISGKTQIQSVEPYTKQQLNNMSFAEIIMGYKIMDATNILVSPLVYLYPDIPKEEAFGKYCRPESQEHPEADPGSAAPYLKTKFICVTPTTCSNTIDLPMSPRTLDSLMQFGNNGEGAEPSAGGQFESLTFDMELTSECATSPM

N#CCCCCC#N
inactive: all assays above

O=[N+]([O-])c1ccc(Cl)cc1
inactive: all assays above
